Reference: publication PMC10668032, “Altered binding affinity of SIX1-Q177R correlates with enhanced WNT5A and WNT pathway effector expression in Wilms tumor”
Whole data set: some 33,000 sequences, median “e-score” near -0.05, cut for the highest 2% near 0.38. Shown is part of a subset that was picked to be rich in the highest values.

Biological target: T1, SIX1-Q177R homeodomain (human, UniProt Q15475 108-198, Q177R)
T1 sequence: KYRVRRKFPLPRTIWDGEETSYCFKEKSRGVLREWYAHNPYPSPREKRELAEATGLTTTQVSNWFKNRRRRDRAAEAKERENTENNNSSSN
Experiment: universal protein binding microarray; Universal all-10-mer PBM (8x60K, AMADID 030236), 300 nM GST-tagged protein, Alexa Fluor 488 anti-GST; buffer, salt, pH and temperature not stated (as in Berger); high values mean tight binding
Conditions: protein: ivt; tags: N-terminal GST; dsDNA, one strand shown
Procedure, shortened: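 Homeodomains fused to GST were made by in vitro transcription/translation and measured by anti-GST western blot with a recombinant GST standard curve. At 300 nM final concentration, they were applied in duplicate to universal 'all 10-mer' protein binding microarrays (8×60K format).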

Row | Sequence | binding signal
1 | ATACACCG | 0.472 ± 0.00491 E-score
2 | GGTGTAAA | 0.476 ± 0.0157 E-score
3 | AATACACA | 0.188 ± 0.0145 E-score
4 | AAAACACA | 0.188 ± 0.0109 E-score
5 | GTATACAC | 0.411 ± 0.00685 E-score
6 | ACACTAGT | 0.389 ± 0.00685 E-score
7 | TGTTAACA | 0.389 ± 0.043 E-score
8 | GAGTGTAA | 0.42 ± 0.0292 E-score
9 | CCCTTTGC | 0.219 ± 0.0339 E-score
10 | ACGCGTCC | 0.174 ± 0.00808 E-score
11 | CTTACTCC | 0.194 ± 0.0358 E-score
12 | ACCGGAGG | 0.183 ± 0.0608 E-score
13 | GGGTATAC | 0.262 ± 0.00267 E-score
14 | GGTGCGTA | 0.161 ± 0.0186 E-score
15 | GCACCGGA | 0.162 ± 0.0479 E-score
16 | GTGTCCAA | 0.419 ± 0.0151 E-score
17 | CGTGTATC | 0.39 ± 0.00909 E-score
18 | CAGATTCG | 0.161 ± 0.0252 E-score
19 | AGTGTCCA | 0.348 ± 0.00804 E-score
20 | ACAAGTGT | 0.344 ± 0.0292 E-score
21 | GATACCGC | 0.293 ± 0.00845 E-score
22 | AACACTGG | 0.37323 ± 0.000191 E-score
23 | ACTCCCAG | 0.262 ± 0.038 E-score
24 | CACAGCCG | 0.208 ± 0.0273 E-score
25 | CGACACAG | 0.251 ± 0.0668 E-score

Row | Sequence | binding signal
26 | AGTCAGAG | 0.156 ± 0.0606 E-score
27 | ACCGTTGG | 0.2165 ± 0.000431 E-score
28 | ACGACACC | 0.487 ± 0.00563 E-score
29 | CGCACGAC | 0.187 ± 0.0218 E-score
30 | ACCCCCGG | 0.305 ± 0.0423 E-score
31 | CCGATCCC | 0.221 ± 0.00253 E-score
32 | ACCCGACT | 0.207 ± 0.0388 E-score
33 | GGGTGTGA | 0.429 ± 0.0152 E-score
34 | AACACTTG | 0.336 ± 0.0307 E-score
35 | ACCACCCT | 0.183 ± 0.0205 E-score
36 | ATGCCAAG | 0.162 ± 0.0414 E-score
37 | CAAACACG | 0.32 ± 0.0109 E-score
38 | AGGTGCAA | 0.169 ± 0.04 E-score
39 | GCGTGCTA | 0.151 ± 0.031 E-score
40 | AGAGGTAT | 0.221 ± 0.0344 E-score
41 | GCTACCCC | 0.23 ± 0.0172 E-score
42 | AAGGTGTG | 0.369 ± 0.0137 E-score
43 | AATCGTGT | 0.369 ± 0.0106 E-score
44 | ACACGATC | 0.385 ± 0.00771 E-score
45 | CGTATGAC | 0.199 ± 0.0291 E-score
46 | GCTAACAC | 0.417 ± 0.0145 E-score
47 | GGTTAACA | 0.224 ± 0.0235 E-score
48 | GTAATCGA | 0.204 ± 0.015 E-score
49 | AGTGTCCC | 0.379 ± 0.0227 E-score
50 | ACAGGGGT | 0.266 ± 0.0127 E-score

Row | Sequence | binding signal
51 | CCCACTCC | 0.159 ± 0.0222 E-score
52 | GTGCGCAC | 0.175 ± 0.0735 E-score
53 | GCGACCCC | 0.212 ± 0.0261 E-score
54 | ACGGGGTC | 0.214 ± 0.0134 E-score
55 | ACCCCTAG | 0.208 ± 0.00908 E-score
56 | CACTCTGC | 0.187 ± 0.0156 E-score
57 | CCCCCTGC | 0.156 ± 0.0255 E-score
58 | CCCGTGTC | 0.458 ± 0.00911 E-score
59 | CCCCGAAA | 0.168 ± 0.0462 E-score
60 | AAGAGTTA | 0.172 ± 0.0103 E-score
61 | TGGTGTAA | 0.486 ± 0.00978 E-score
62 | CACCATAA | 0.303 ± 0.015 E-score
63 | CGATACTC | 0.211 ± 0.00408 E-score
64 | ACACGCTC | 0.384 ± 0.0032 E-score
65 | ACACCGAA | 0.4689 ± 0.000997 E-score
66 | CCTAACAC | 0.404 ± 0.00657 E-score
67 | AAGGGTCG | 0.188 ± 0.0266 E-score
68 | CCACACGA | 0.234 ± 0.0111 E-score
69 | CCTACACG | 0.398 ± 0.0115 E-score
70 | GCACCGAA | 0.156 ± 0.0137 E-score
71 | CGAGTCAC | 0.196 ± 0.0324 E-score
72 | GTGTATGA | 0.412 ± 0.0071 E-score
73 | TGCACCAA | 0.211 ± 0.0149 E-score
74 | ATACTACA | 0.257 ± 0.011 E-score
75 | GAACACGC | 0.393 ± 0.0119 E-score

Row | Sequence | binding signal
76 | GTCGTACA | 0.26 ± 0.00478 E-score
77 | ACCGGTGC | 0.238 ± 0.0365 E-score
78 | CCGGTATA | 0.183 ± 0.0142 E-score
79 | AGCCCGGG | 0.157 ± 0.00865 E-score
80 | GATACTCA | 0.16 ± 0.00991 E-score
81 | ACACTGCG | 0.383 ± 0.00512 E-score
82 | AGTACACA | 0.253 ± 0.0191 E-score
83 | AGACACAC | 0.316 ± 0.0332 E-score
84 | GTGTGTTA | 0.298 ± 0.00829 E-score
85 | AGCACCAT | 0.16 ± 0.0114 E-score
86 | AGATTACA | 0.23 ± 0.00802 E-score
87 | ACCGCGGT | 0.187 ± 0.0496 E-score
88 | ACGTGTGG | 0.218 ± 0.0138 E-score
89 | GTCAAACA | 0.1886 ± 0.00104 E-score
90 | GGGTGTCA | 0.4915 ± 0.00277 E-score
91 | ACCCGGAC | 0.171 ± 0.0263 E-score
92 | CGTATCCA | 0.159 ± 0.0161 E-score
93 | GACACAAA | 0.224 ± 0.11 E-score
94 | CCACTCCA | 0.152 ± 0.00234 E-score
95 | CACGCAGG | 0.264 ± 0.016 E-score
96 | ACACTGCT | 0.339 ± 0.0327 E-score
97 | CCGTGTTA | 0.4236 ± 0.00253 E-score
